Reference: PubChem BioAssay (NCATS)
Results filed as inconclusive are left out. The source made the active and inactive calls. Calls follow the shape of the dose curve; as a rule, active = well fitted inhibition curve with a large enough effect; inconclusive = small, poorly fitted or top-dose-only effect; inactive = flat fitted curve, though single readings scatter. Where a SMILES comes first, the peptide text is derived from it. [ ]: non-standard residue; d: D form. 2Abz = Nc1ccccc1C(=O)O

What was measured:
HEK293 = assay: Cytotoxic Profiling of Annotated Libraries Using Quantitative High-Throughput Screening (AID 1296008); conditions: Five cell lines viability, CellTiter-Glo ATP luminescence, 48-72 h; max response: hits give low values; as to max response: % is scaled to controls: 0 for no effect and ±100 for the full control effect
Summary of the method: (§1)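 Cytotoxicity was measured as CellTiter-Glo ATP luminescence, read after 10 min at room temperature. Compound treatment of the cells lasted 48 or 72 hr at 37 degrees Celsius in a qHTS format.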

HaCat [1] = assay: as above; conditions: Five cell lines viability, CellTiter-Glo ATP luminescence, 48-72 h; max response: hits give low values
Summary of the method: as §1

KB-3-1 = assay: as above; conditions: Five cell lines viability, CellTiter-Glo ATP luminescence, 48-72 h; max response: hits give low values
Summary of the method: as §1

NIH3T3 = assay: as above; conditions: Five cell lines viability, CellTiter-Glo ATP luminescence, 48-72 h; max response: hits give low values
Summary of the method: as §1

HACAT [2] = assay: qHTS assay to identify novel small-molecules to repurpose for Merkel cell carcinoma treatment (AID 1296009); conditions: MCC and control cell lines, CellTiter-Glo viability, 72 h; at 44.8 µM (top of the series) unless noted
Summary of the method: (§2)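 After compound transfer in DMSO, plates were kept 72 hr at 37 degree celsius. Luminescent ATP signal from CellTiter-Glo served as viability measure, normalized against DMSO and no-cell controls.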

HEK293T = assay: as above; conditions: MCC and control cell lines, CellTiter-Glo viability, 72 h; series mostly up to 44.8 µM
Summary of the method: as §2
Also: nearly all actives have a fitted effect of over 60% in size.

CCC(C)C1NC(=O)C2CCCN2C(=O)C(C(C)C)NC(=O)c2ccccc2NC(=O)C(Cc2ccc(O)cc2)NC(=O)C(C)NC(=O)C(C(C)O)NC1=O (stereo not given) (cyclo([2Abz]VPITAY); configuration not given here)
inactive: outcome (HEK293) | outcome (HaCat [1]) | outcome (KB-3-1) | outcome (NIH3T3) | outcome (HACAT [2]) inactive [at 17.4 µM] | Potency (HEK293T)

CC1(C)C[C@H]2C3=CCC4[C@@]5(C)CC[C@H](O[C@H]6O[C@H](C(=O)O)[C@@H](O)[C@H](O)[C@H]6O[C@H]6O[C@H](CO)[C@@H](O)[C@H](O)[C@H]6O[C@@H]6O[C@H](CO)[C@@H](O)[C@H](O)[C@H]6O)[C@](C)(CO)C5CC[C@@]4(C)[C@]3(C)CC[C@@]2(C)[C@H](O[C@@H]2OC[C@H](O)[C@H](OC3O[C@H](CO)[C@@H](O)[C@H](O)[C@H]3O)[C@H]2O)[C@@H]1O (stereo not given in full)
inactive: outcome (HEK293) | outcome (HaCat [1]) | max response (KB-3-1) 9.85% | max response (NIH3T3) 4.34% | outcome (HACAT [2]) inactive [at 9.27 µM] | outcome (HEK293T) inactive [at 9.27 µM]

COc1cc(COC2OC(CO)C(O)C(O)C2O)cc(OC)c1O (stereo not given)
inactive: outcome (HEK293) | outcome (HaCat [1]) | outcome (KB-3-1) | outcome (NIH3T3) | outcome (HACAT [2]) | Potency (HEK293T)

CC(=O)Oc1cc2c(s1)CCN([C@H](C(=O)C1CC1)c1ccccc1F)C2
inactive: outcome (HEK293) | outcome (HaCat [1]) | outcome (KB-3-1) | max response (NIH3T3) 3.19% | outcome (HACAT [2]) | Potency (HEK293T)

C[C@@H](O)[C@H](N)C(=O)N1CCC[C@H]1C(=O)N1CCC[C@H]1C(=O)N[C@H](C(N)=O)[C@@H](C)O (H-TPPT-NH2)
inactive: outcome (HEK293) | outcome (HaCat [1]) | outcome (KB-3-1) | outcome (NIH3T3) | outcome (HACAT [2]) inactive [at 9.27 µM] | outcome (HEK293T) inactive [at 9.27 µM]

O=C(OCc1cccc(O)c1O[C@@H]1O[C@H](CO)[C@@H](O)[C@H](O)[C@H]1O)C1(O)C(=O)C2C=CC1C1C=CC(=O)C(O)(C(=O)OCc3cccc(O)c3O[C@@H]3O[C@H](CO)[C@@H](O)[C@H](O)[C@H]3O)C21 (stereo not given in full)
inactive: outcome (HEK293) | outcome (HaCat [1]) | outcome (KB-3-1) | max response (NIH3T3) 3.82% | outcome (HACAT [2]) inactive [at 9.27 µM] | outcome (HEK293T) inactive [at 9.27 µM]

CC(C)c1cc2c(c(O)c1O[C@@H]1O[C@H](CO)[C@@H](O)[C@H](O)[C@H]1O)CC1(O)CCC(O)C(C)(C)C1CC2 (stereo not given in full)
inactive: outcome (HEK293) | outcome (HaCat [1]) | max response (KB-3-1) 2.46% | max response (NIH3T3) 0.487% | outcome (HACAT [2]) inactive [at 17.4 µM] | Potency (HEK293T)

COC1CCCC/C(C)=C/C2C=C(C)C(C)C3C(CC(C)C)NC(=O)C23C(=O)C1 (stereo not given)
inactive: outcome (HEK293) | outcome (HaCat [1]) | max response (KB-3-1) 5.18% | outcome (NIH3T3) | outcome (HACAT [2]) inactive [at 17.4 µM] | Potency (HEK293T)

CNC(=O)O[C@H]1COc2ccc(N3CCN(C4COC4)CC3)cc2[C@@H]1NC(=O)c1ccc(F)cc1
inactive: outcome (HEK293) | outcome (HaCat [1]) | outcome (KB-3-1) | outcome (NIH3T3) | outcome (HACAT [2]) | Potency (HEK293T)

COc1ccc2c3c1O[C@H]1C[C@@H](O)C=C[C@@]31CCN(C)C2
inactive: outcome (HEK293) | outcome (HaCat [1]) | outcome (KB-3-1) | max response (NIH3T3) -4.93% | outcome (HACAT [2]) | Potency (HEK293T)

NC(Cc1c[nH]c2ccccc12)C(=O)NC(CCC(=O)O)C(=O)O (stereo not given)
inactive: outcome (HEK293) | outcome (HaCat [1]) | max response (KB-3-1) 5.6% | max response (NIH3T3) 1.77% | outcome (HACAT [2]) | Potency (HEK293T)

CC1=CC(=O)C[C@H]2[C@@H]1CC[C@@H](C)[C@]21CO[C@H](c2ccoc2)C1=O
inactive: outcome (HEK293) | outcome (HaCat [1]) | max response (KB-3-1) -0.71% | max response (NIH3T3) -2.85% | outcome (HACAT [2]) | Potency (HEK293T)

CCOC(=O)[C@H](CCc1ccccc1)N[C@@H](C)C(=O)N1C2CCCCC2C[C@H]1C(=O)O (stereo not given in full)
inactive: outcome (HEK293) | outcome (HaCat [1]) | max response (KB-3-1) 6.12% | outcome (NIH3T3) | outcome (HACAT [2]) | Potency (HEK293T)

CCn1nnnc1NCc1ccc(C(C)C)cc1
inactive: outcome (HEK293) | outcome (HaCat [1]) | max response (KB-3-1) 2.69% | outcome (NIH3T3) | outcome (HACAT [2]) | Potency (HEK293T)

O=C(O[C@H]1[C@@H]2C=CO[C@@H](O[C@@H]3O[C@H](CO)[C@@H](O)[C@H](O)[C@H]3O)[C@@H]2[C@@]2(CO)O[C@@H]12)c1ccc(O)c(O)c1
inactive: outcome (HEK293) | outcome (HaCat [1]) | max response (KB-3-1) 4.32% | outcome (NIH3T3) | outcome (HACAT [2]) inactive [at 17.4 µM] | Potency (HEK293T)

COc1cc2c(cc1OC)CN(C(=O)[C@@H](NCc1ccncc1)C(C)(C)C)CC2
inactive: outcome (HEK293) | outcome (HaCat [1]) | max response (KB-3-1) 5.18% | outcome (NIH3T3) | outcome (HACAT [2]) | Potency (HEK293T)

c1ccc(Nc2nc3c(s2)CCCc2[nH]ncc2-3)nc1
inactive: outcome (HEK293) | outcome (HaCat [1]) | outcome (KB-3-1) | max response (NIH3T3) 3.95% | outcome (HACAT [2]) | Potency (HEK293T)

COC(=O)C1=C[C@@H](O)[C@@H](O)[C@H](O[C@@H]2O[C@H](COC(=O)/C=C/c3ccccc3)[C@@H](O)[C@H](O)[C@H]2O)C1
inactive: outcome (HEK293) | outcome (HaCat [1]) | max response (KB-3-1) 3.55% | outcome (NIH3T3) | outcome (HACAT [2]) inactive [at 17.4 µM] | Potency (HEK293T)

C#Cc1cnc2[nH]c(=O)n(C(CC)CC)c2n1
inactive: outcome (HEK293) | outcome (HaCat [1]) | max response (KB-3-1) 8.63% | outcome (NIH3T3) | outcome (HACAT [2]) | Potency (HEK293T)

CC(NCc1ccc(OCc2cccc(F)c2)cc1)C(N)=O (stereo not given)
inactive: outcome (HEK293) | outcome (HaCat [1]) | max response (KB-3-1) 9.7% | outcome (NIH3T3) | outcome (HACAT [2]) | Potency (HEK293T)
